# Source: PMC7862700, “An all-to-all approach to the identification of sequence-specific readers for epigenetic DNA modifications on cytosine”
# Biological target: T1, FEV (Homo sapiens, UniProt Q99581 1-238)
# T1 sequence: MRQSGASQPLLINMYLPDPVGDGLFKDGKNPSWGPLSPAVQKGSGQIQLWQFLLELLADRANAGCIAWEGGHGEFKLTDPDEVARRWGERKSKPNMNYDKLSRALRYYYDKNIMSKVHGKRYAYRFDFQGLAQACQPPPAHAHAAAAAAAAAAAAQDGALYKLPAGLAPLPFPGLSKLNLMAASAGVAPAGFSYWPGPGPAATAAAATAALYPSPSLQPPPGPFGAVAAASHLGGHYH
# Experiment: DAPPL (digital affinity profiling via proximity ligation, sequencing); 10 mM Tris-HCl pH 7.5, 50 mM NaCl, 1 mM DTT, 4% glycerol, room temperature, 30 min; GST-TFs on glutathione beads, 16-mer random dsDNA library, 0.1% formaldehyde crosslink after washing; high values mean tight binding
# Conditions: protein: recombinant; tags: N-terminal GST; dsDNA, one strand shown
# Procedure, shortened: (§1)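 A tag-only sample was pooled with DNA-barcoded human transcription factors that had been expressed in yeast as GST fusions and captured on glutathione beads. The pools were incubated for 30 min at room temperature with 200 nmole of a random double-stranded 16-mer DNA library in Tris/NaCl/DTT/glycerol buffer, then washed, crosslinked with 0.1% formaldehyde, proximity-ligated (BsaI/T4 ligase, 1 h, 37 °C), PCR-amplified and sequenced on an Illumina NextSeq500. Binding signal is each hexamer's read frequency for a factor divided by its frequency for the tag-only sample.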
row,Sequence,binding signal
1,AATGAA,"1.11 fold enrichment (6-mer frequency, TF over GST control)"
2,CTCGTA,"1.33 fold enrichment (6-mer frequency, TF over GST control)"
3,CCGACT,"1.52 fold enrichment (6-mer frequency, TF over GST control)"
4,TTGCTG,"1.13 fold enrichment (6-mer frequency, TF over GST control)"
5,CACCTT,"1.31 fold enrichment (6-mer frequency, TF over GST control)"
6,TCGAAT,"1.03 fold enrichment (6-mer frequency, TF over GST control)"
7,ATAGTT,"1.11 fold enrichment (6-mer frequency, TF over GST control)"
8,ATCCCG,"1.35 fold enrichment (6-mer frequency, TF over GST control)"
9,CTTTAC,"1.31 fold enrichment (6-mer frequency, TF over GST control)"
10,TAATCC,"1.24 fold enrichment (6-mer frequency, TF over GST control)"
11,CGGCTT,"1.14 fold enrichment (6-mer frequency, TF over GST control)"
12,AATCAT,"1.1 fold enrichment (6-mer frequency, TF over GST control)"
13,TTAAAT,"1.16 fold enrichment (6-mer frequency, TF over GST control)"
14,TTACTG,"1.04 fold enrichment (6-mer frequency, TF over GST control)"
15,GGATTT,"2.01 fold enrichment (6-mer frequency, TF over GST control)"
16,CTACAA,"1.14 fold enrichment (6-mer frequency, TF over GST control)"
17,ATCTAC,"1.33 fold enrichment (6-mer frequency, TF over GST control)"
18,ATCCAA,"1.19 fold enrichment (6-mer frequency, TF over GST control)"
19,GACCTA,"1.17 fold enrichment (6-mer frequency, TF over GST control)"
20,ATTACG,"1.16 fold enrichment (6-mer frequency, TF over GST control)"

row,Sequence,binding signal
1,AATTCT,"1.29 fold enrichment (6-mer frequency, TF over GST control)"
2,TTCATC,"1.21 fold enrichment (6-mer frequency, TF over GST control)"
3,AGCTCA,"1.08 fold enrichment (6-mer frequency, TF over GST control)"
4,TAATCG,"1.01 fold enrichment (6-mer frequency, TF over GST control)"
5,ATTGCT,"1.22 fold enrichment (6-mer frequency, TF over GST control)"
6,CTCCCT,"1.44 fold enrichment (6-mer frequency, TF over GST control)"
7,CGACCT,"1.59 fold enrichment (6-mer frequency, TF over GST control)"
8,CTCATC,"1.34 fold enrichment (6-mer frequency, TF over GST control)"
9,TGACAA,"1.22 fold enrichment (6-mer frequency, TF over GST control)"
10,CCTGAA,"1.4 fold enrichment (6-mer frequency, TF over GST control)"
11,TTTACG,"1.26 fold enrichment (6-mer frequency, TF over GST control)"
12,ATTAGC,"1.05 fold enrichment (6-mer frequency, TF over GST control)"
13,CGAGCA,"1.16 fold enrichment (6-mer frequency, TF over GST control)"
14,CCTATT,"1.39 fold enrichment (6-mer frequency, TF over GST control)"
15,ATTCCC,"1.42 fold enrichment (6-mer frequency, TF over GST control)"
16,GCTGCT,"1.27 fold enrichment (6-mer frequency, TF over GST control)"
17,TTGTAG,"1.02 fold enrichment (6-mer frequency, TF over GST control)"
18,CTTTCA,"1.31 fold enrichment (6-mer frequency, TF over GST control)"
19,AAATTA,"1.19 fold enrichment (6-mer frequency, TF over GST control)"
20,TATGCC,"1.13 fold enrichment (6-mer frequency, TF over GST control)"

# Biological target: ETV5 (Homo sapiens, UniProt P41161 1-510)
# Sequence (P41161 whole entry): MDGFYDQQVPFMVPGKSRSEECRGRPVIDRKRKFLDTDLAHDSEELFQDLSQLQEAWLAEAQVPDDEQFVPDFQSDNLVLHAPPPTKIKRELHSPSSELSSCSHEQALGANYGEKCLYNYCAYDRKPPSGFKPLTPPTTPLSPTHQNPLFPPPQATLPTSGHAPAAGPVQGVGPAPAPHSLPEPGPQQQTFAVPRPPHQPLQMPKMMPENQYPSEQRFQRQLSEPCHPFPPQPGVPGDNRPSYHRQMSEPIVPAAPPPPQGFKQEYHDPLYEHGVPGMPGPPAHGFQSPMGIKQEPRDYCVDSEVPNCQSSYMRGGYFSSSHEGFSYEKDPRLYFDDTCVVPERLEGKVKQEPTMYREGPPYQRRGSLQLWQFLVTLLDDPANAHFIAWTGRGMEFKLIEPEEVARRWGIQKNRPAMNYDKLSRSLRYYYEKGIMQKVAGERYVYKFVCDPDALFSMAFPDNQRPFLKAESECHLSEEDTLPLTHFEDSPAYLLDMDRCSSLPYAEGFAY
# Experiment: as above
# Conditions: protein: recombinant; tags: N-terminal GST; dsDNA, one strand shown
# Procedure, shortened: as §1
row,Sequence,binding signal
1,AATGAA,"1.16 fold enrichment (6-mer frequency, TF over GST control)"
2,CTCGTA,"1.29 fold enrichment (6-mer frequency, TF over GST control)"
3,CCGACT,"1.44 fold enrichment (6-mer frequency, TF over GST control)"
4,TTGCTG,"1.09 fold enrichment (6-mer frequency, TF over GST control)"
5,CACCTT,"1.18 fold enrichment (6-mer frequency, TF over GST control)"
6,TCGAAT,"1.15 fold enrichment (6-mer frequency, TF over GST control)"
7,ATAGTT,"1.25 fold enrichment (6-mer frequency, TF over GST control)"
8,ATCCCG,"1.43 fold enrichment (6-mer frequency, TF over GST control)"
9,CTTTAC,"1.3 fold enrichment (6-mer frequency, TF over GST control)"
10,TAATCC,"1.3 fold enrichment (6-mer frequency, TF over GST control)"
11,CGGCTT,"1.16 fold enrichment (6-mer frequency, TF over GST control)"
12,AATCAT,"1.15 fold enrichment (6-mer frequency, TF over GST control)"
13,TTAAAT,"1.2 fold enrichment (6-mer frequency, TF over GST control)"
14,TTACTG,"1.15 fold enrichment (6-mer frequency, TF over GST control)"
15,GGATTT,"1.33 fold enrichment (6-mer frequency, TF over GST control)"
16,CTACAA,"1.21 fold enrichment (6-mer frequency, TF over GST control)"
17,ATCTAC,"1.25 fold enrichment (6-mer frequency, TF over GST control)"
18,ATCCAA,"1.13 fold enrichment (6-mer frequency, TF over GST control)"
19,GACCTA,"1.2 fold enrichment (6-mer frequency, TF over GST control)"
20,ATTACG,"1.26 fold enrichment (6-mer frequency, TF over GST control)"

row,Sequence,binding signal
1,AATTCT,"1.28 fold enrichment (6-mer frequency, TF over GST control)"
2,TTCATC,"1.28 fold enrichment (6-mer frequency, TF over GST control)"
3,AGCTCA,"1.1 fold enrichment (6-mer frequency, TF over GST control)"
4,TAATCG,"1.07 fold enrichment (6-mer frequency, TF over GST control)"
5,ATTGCT,"1.16 fold enrichment (6-mer frequency, TF over GST control)"
6,CTCCCT,"1.73 fold enrichment (6-mer frequency, TF over GST control)"
7,CGACCT,"1.61 fold enrichment (6-mer frequency, TF over GST control)"
8,CTCATC,"1.34 fold enrichment (6-mer frequency, TF over GST control)"
9,TGACAA,"1.22 fold enrichment (6-mer frequency, TF over GST control)"
10,CCTGAA,"1.38 fold enrichment (6-mer frequency, TF over GST control)"
11,TTTACG,"1.28 fold enrichment (6-mer frequency, TF over GST control)"
12,ATTAGC,"1.04 fold enrichment (6-mer frequency, TF over GST control)"
13,CGAGCA,"1.1 fold enrichment (6-mer frequency, TF over GST control)"
14,CCTATT,"1.51 fold enrichment (6-mer frequency, TF over GST control)"
15,ATTCCC,"1.44 fold enrichment (6-mer frequency, TF over GST control)"
16,GCTGCT,"1.25 fold enrichment (6-mer frequency, TF over GST control)"
17,TTGTAG,"1.1 fold enrichment (6-mer frequency, TF over GST control)"
18,CTTTCA,"1.26 fold enrichment (6-mer frequency, TF over GST control)"
19,AAATTA,"1.26 fold enrichment (6-mer frequency, TF over GST control)"
20,TATGCC,"1.18 fold enrichment (6-mer frequency, TF over GST control)"

# Biological target: HSF1 (Homo sapiens, UniProt Q00613 1-529)
# Sequence (Q00613 whole entry): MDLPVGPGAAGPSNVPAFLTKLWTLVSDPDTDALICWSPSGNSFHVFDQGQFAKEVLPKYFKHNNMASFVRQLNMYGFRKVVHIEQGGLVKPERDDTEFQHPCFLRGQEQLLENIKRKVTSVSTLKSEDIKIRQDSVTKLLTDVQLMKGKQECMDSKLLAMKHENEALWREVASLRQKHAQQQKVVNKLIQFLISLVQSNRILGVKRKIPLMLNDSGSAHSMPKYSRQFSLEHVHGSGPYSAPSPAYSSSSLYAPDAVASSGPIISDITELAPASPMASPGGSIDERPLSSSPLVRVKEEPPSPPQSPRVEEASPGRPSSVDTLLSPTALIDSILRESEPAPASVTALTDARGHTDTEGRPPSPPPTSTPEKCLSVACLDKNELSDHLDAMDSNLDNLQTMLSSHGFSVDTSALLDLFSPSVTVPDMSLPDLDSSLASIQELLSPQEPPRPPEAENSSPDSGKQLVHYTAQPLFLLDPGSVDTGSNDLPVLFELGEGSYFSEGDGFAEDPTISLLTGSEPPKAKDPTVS
# Experiment: as above
# Conditions: protein: recombinant; tags: N-terminal GST; chain copies: 3; dsDNA, one strand shown
# Procedure, shortened: as §1
row,Sequence,binding signal
1,AATGAA,"1.12 fold enrichment (6-mer frequency, TF over GST control)"
2,CTCGTA,"1.77 fold enrichment (6-mer frequency, TF over GST control)"
3,CCGACT,"1.29 fold enrichment (6-mer frequency, TF over GST control)"
4,TTGCTG,"1.23 fold enrichment (6-mer frequency, TF over GST control)"
5,CACCTT,"1.08 fold enrichment (6-mer frequency, TF over GST control)"
6,TCGAAT,"2.2 fold enrichment (6-mer frequency, TF over GST control)"
7,ATAGTT,"1.15 fold enrichment (6-mer frequency, TF over GST control)"
8,ATCCCG,"1.58 fold enrichment (6-mer frequency, TF over GST control)"
9,CTTTAC,"1.37 fold enrichment (6-mer frequency, TF over GST control)"
10,TAATCC,"4.27 fold enrichment (6-mer frequency, TF over GST control)"
11,CGGCTT,"1.35 fold enrichment (6-mer frequency, TF over GST control)"
12,AATCAT,"1.27 fold enrichment (6-mer frequency, TF over GST control)"
13,TTAAAT,"1.85 fold enrichment (6-mer frequency, TF over GST control)"
14,TTACTG,"1.52 fold enrichment (6-mer frequency, TF over GST control)"
15,GGATTT,"1.62 fold enrichment (6-mer frequency, TF over GST control)"
16,CTACAA,"1.16 fold enrichment (6-mer frequency, TF over GST control)"
17,ATCTAC,"1.43 fold enrichment (6-mer frequency, TF over GST control)"
18,ATCCAA,"1.29 fold enrichment (6-mer frequency, TF over GST control)"
19,GACCTA,"1.06 fold enrichment (6-mer frequency, TF over GST control)"
20,ATTACG,"1.54 fold enrichment (6-mer frequency, TF over GST control)"

row,Sequence,binding signal
1,AATTCT,"2.25 fold enrichment (6-mer frequency, TF over GST control)"
2,TTCATC,"1.29 fold enrichment (6-mer frequency, TF over GST control)"
3,AGCTCA,"1.22 fold enrichment (6-mer frequency, TF over GST control)"
4,TAATCG,"1.93 fold enrichment (6-mer frequency, TF over GST control)"
5,ATTGCT,"1.14 fold enrichment (6-mer frequency, TF over GST control)"
6,CTCCCT,"1.32 fold enrichment (6-mer frequency, TF over GST control)"
7,CGACCT,"1.35 fold enrichment (6-mer frequency, TF over GST control)"
8,CTCATC,"1.27 fold enrichment (6-mer frequency, TF over GST control)"
9,TGACAA,"1.06 fold enrichment (6-mer frequency, TF over GST control)"
10,CCTGAA,"1.54 fold enrichment (6-mer frequency, TF over GST control)"
11,TTTACG,"1.32 fold enrichment (6-mer frequency, TF over GST control)"
12,ATTAGC,"1.87 fold enrichment (6-mer frequency, TF over GST control)"
13,CGAGCA,"1.38 fold enrichment (6-mer frequency, TF over GST control)"
14,CCTATT,"1.43 fold enrichment (6-mer frequency, TF over GST control)"
15,ATTCCC,"1.61 fold enrichment (6-mer frequency, TF over GST control)"
16,GCTGCT,"1.13 fold enrichment (6-mer frequency, TF over GST control)"
17,TTGTAG,"1.23 fold enrichment (6-mer frequency, TF over GST control)"
18,CTTTCA,"1.28 fold enrichment (6-mer frequency, TF over GST control)"
19,AAATTA,"1.44 fold enrichment (6-mer frequency, TF over GST control)"
20,TATGCC,"1.06 fold enrichment (6-mer frequency, TF over GST control)"
